Source: PubChem BioAssay (NCI)
The panel holds about 83,000 compounds, 20% with a hit somewhere; the sample as a whole holds those more often.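 Percent growth is the endpoint: 0 to 100 indicates growth inhibition (40 means 60% inhibition), 0 means no net growth, and negative values indicate cell death.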 The source made the active and inactive calls. How the source made its calls: active means growth percent below 10; inactive means the rest.

Assays:
Assay in all cases: NCI-60 one-dose screen, 48 h (100 = growth as untreated, 0 = no growth, -100 = all killed)
Details in all cases: 10 µM unless noted
[1] = test system: NCI-H23 lung
[2] = test system: NCI-H226 lung
[3] = test system: NCI-H322M lung
[4] = test system: HOP-62 NSCLC
[5] = test system: NCI-H460 lung
[6] = test system: HOP-92 NSCLC
[7] = test system: NCI-H522 lung
[8] = test system: A549/ATCC NSCLC
[9] = test system: 786-0 renal
[10] = test system: COLO 205 colon
[11] = test system: DU-145 prostate
[12] = test system: K-562 leukemia
[13] = test system: MDA-MB-231 breast
[14] = test system: RXF 393 renal
[15] = test system: SF-268 CNS
[16] = test system: SF-539 CNS
[17] = test system: UACC-257 melanoma
[18] = test system: M14 melanoma
[19] = test system: SF-295 CNS
[20] = test system: MALME-3M melanoma

Measured: growth

C/C(=N\Nc1cc(C)c2cc(C)ccc2n1)c1ccccn1
active: [2] -5.19% | [3] -9.38% | [5] -68.7% | [6] -11% | [7] -93.5% | [8] 1.9% | [9] -73.3% | [10] -99.9% | [12] -40.8% | [13] -89.1% | [14] -88.2% | [15] -4.43% | [16] -92.4% | [17] -73.5% | [18] -82.9%
inactive: [1] 10.2% | [4] 10.1% | [11] 21%

COc1ccc(/C(=C\c2ccc3c(c2)OCO3)C(=O)Nc2nc3ccccc3s2)cc1OC
inactive: [1] 95.1% | [2] 86.9% | [3] 91.4% | [4] 94.2% | [5] 102% | [6] 91.4% | [7] 89.5% | [8] 91.5% | [9] 83.7% | [10] 110% | [11] 105% | [12] 83.9% | [13] 109% | [14] 88.4% | [15] 83.2% | [16] 93.8% | [17] 105% | [18] 92.7%

Cn1cc(-c2csc(-c3cn(C(=O)OC(C)(C)C)c4ccc(Br)cc34)n2)c2cccnc21
inactive: [1] 92.2% | [2] 101% | [3] 88.9% | [4] 99.2% | [5] 62.3% | [6] 98.7% | [7] 96.3% | [8] 78.5% | [9] 99.9% | [10] 86% | [11] 108% | [12] 97.6% | [13] 75.3% | [14] 88.5% | [15] 94.7% | [19] 79.8% | [16] 106% | [17] 114% | [18] 104%

Oc1ccccc1/C=N\NC(=S)Nc1ccc(F)cc1
inactive: [1] 30.4% | [2] 25.7% | [3] 30.1% | [4] 36.5% | [6] 46.4% | [7] 21.4% | [8] 22.1% | [9] 16.6% | [10] 50.3% | [11] 30.4% | [12] 14.9% | [13] 49% | [14] 20.1% | [15] 27.8% | [19] 11.6% | [16] 23.9% | [17] 15.4%
active: [5] 4.08% | [18] -30.4%

CN(C)CCCC1(c2ccc(F)cc2)OCc2cc(-c3ccc(C(F)(F)F)nc3)ccc21 (stereo not given)
inactive: [1] 80.6% | [2] 90.6% | [3] 84.7% | [4] 83.3% | [5] 72.9% | [6] 51.1% | [7] 74.7% | [8] 71.4% | [9] 72.7% | [11] 83.6% | [12] 13.5% | [20] 34.9% | [13] 72.6% | [14] 45.1% | [15] 73.7% | [19] 81.2% | [16] 80.8% | [18] 13.8%
active: [17] -31.8%

Cc1ccc2c(c1)c(-c1nc(-c3c[nH]c4ncccc34)cs1)cn2C
inactive: [1] 71.9% | [2] 88.9% | [3] 73.1% | [4] 105% | [5] 56.8% | [6] 83.8% | [7] 70.5% | [8] 87.8% | [9] 83% | [10] 112% | [11] 115% | [12] 81% | [13] 75.7% | [14] 97.4% | [15] 128% | [19] 101% | [16] 92% | [17] 115% | [18] 101%

C=C(C)[C@@H]1CC[C@]2(C(=O)O)CC[C@]3(C)[C@H](CC[C@@H]4[C@@]5(C)C/C(=C/c6cccc(I)c6)C(=O)C(C)(C)[C@@H]5CC[C@]43C)[C@@H]12
inactive: [1] 20.3% | [2] 31.5% | [3] 37.2% | [4] 21.8% | [5] 11.8% | [6] 16% | [7] 10% | [8] 17.2% | [9] 25% | [11] 28.7% | [12] 12.5% | [20] 53.3% | [13] 56% | [14] 51.9% | [15] 25.5% | [19] 26.7% | [16] 48.3% | [17] 20.7% | [18] 30.3%

Clc1ccc2[nH]cc(-c3nc(-c4c[nH]c5ncccc45)cs3)c2c1
inactive: [1] 51.7% | [2] 63% | [3] 59.1% | [4] 54.1% | [5] 19% | [6] 43.5% | [7] 46.5% | [8] 21.7% | [9] 27.6% | [10] 18.3% | [11] 42.1% | [12] 13.1% | [13] 37.9% | [14] 45.5% | [15] 61.7% | [19] 19.4% | [16] 70.5% | [18] 20.1%
active: [17] 9.88%

COc1ccc(-c2n/c(=C\c3c(O)[nH]c4ccc(OC)cc34)cc3c2=Nc2ccccc2-3)cc1
inactive: [2] 89.2% | [3] 97.8% | [4] 83.4% | [6] 72.1% | [7] 76% | [8] 19.3% | [10] 88.9% | [13] 39% | [17] 83.6%
active: [1] -7.74% | [5] -32.2% | [9] -82.3% | [11] -2.21% | [12] -32.8% | [15] -33.3% | [16] -48% | [18] -40.5%

CC1=CC(=O)N(c2cccc3c(N4C(=O)C=C(C)C4=O)cccc23)C1=O
active: [7] -74.6% | [10] -45.6% | [12] 6.92% | [14] -10.7%
inactive: [1] 79.4% | [2] 100% | [3] 102% | [4] 100% | [5] 113% | [6] 78.6% | [8] 96.5% | [9] 96.3% | [11] 72.3% | [13] 107% | [15] 106% | [19] 121% | [16] 32.7% | [17] 82.4% | [18] 96.2%

N#CCCCCCn1c2ccccc2c2c3[nH]c(=O)[nH]c(=O)c3c3c4ccccc4n(CCCCCC#N)c3c21
inactive: [1] 55.6% | [2] 65.8% | [3] 42.5% | [4] 15.8% | [5] 34.9% | [6] 19.2% | [7] 44.9% | [8] 73.7% | [10] 71.6% | [11] 54.7% | [20] 33.7% | [14] 41.4% | [15] 19.6% | [19] 43.7% | [18] 66.8%
active: [9] 0.172% | [13] -7.94% | [16] -0.187%

Cn1cc(-c2csc(-c3cn(CCNC(=O)OC(C)(C)C)c4ccccc34)n2)c2cccnc21
inactive: [1] 65.7% | [2] 55.9% | [3] 90.1% | [4] 72.5% | [5] 92.6% | [6] 56.6% | [7] 52.6% | [8] 78.8% | [9] 93.6% | [11] 101% | [12] 56.2% | [20] 82.8% | [13] 82.9% | [14] 105% | [15] 90.5% | [19] 97.7% | [16] 93.1% | [17] 92.2% | [18] 61.1%

Cc1ccc2[nH]cc(-c3nc(-c4cn(C)c5ncccc45)cs3)c2c1
inactive: [1] 74.7% | [2] 74.2% | [3] 101% | [4] 105% | [5] 91.4% | [6] 74.6% | [7] 86.5% | [8] 75.5% | [9] 91.3% | [10] 97.9% | [11] 97.7% | [12] 59.4% | [13] 83.4% | [14] 100% | [15] 97% | [19] 77.9% | [16] 93.8% | [17] 94% | [18] 80%

Cc1cc(C)nc(NC(N)=NCCc2ccccc2)n1
inactive: [1] 50.4% | [2] 52.6% | [3] 52.1% | [4] 52.4% | [5] 23.9% | [6] 39.2% | [7] 29.9% | [8] 33.1% | [9] 50.1% | [10] 40.1% | [11] 42.6% | [13] 51.6% | [14] 51.4% | [15] 39.5% | [16] 36.7% | [17] 30.2% | [18] 31.8%

Cc1cccc2c1NC(=O)[C@@]21[C@H](C(=O)c2ccccc2)[C@]2(C(=O)Nc3ccccc32)[C@H]2CCCN21
active: [4] 4.33% [100 µM] | [6] -25.2% [100 µM] | [14] -23.9% [100 µM] | [16] 6.13% [100 µM]
inactive: [1] 38.4% [100 µM] | [2] 13% [100 µM] | [3] 48.8% [100 µM] | [5] 12.3% [100 µM] | [7] 17% [100 µM] | [8] 15% [100 µM] | [9] 15.3% [100 µM] | [10] 33.1% [100 µM] | [11] 40% [100 µM] | [12] 30.4% [100 µM] | [13] 14.5% [100 µM] | [15] 34.3% [100 µM] | [19] 23.7% [100 µM] | [18] 46.1% [100 µM]

COc1cnc2c(c1)C(=O)c1c-2n(CCCN2CCN(CCO)CC2)c(=O)c2cc([N+](=O)[O-])ccc12
active: [1] -40.2% | [3] -20.4% | [5] -75.7% | [8] -88.9% | [9] -85.4% | [12] -26.6% | [13] -35.8%
inactive: [2] 64% | [4] 39.8% | [6] 76.9% | [7] 38.3% | [10] 62% | [11] 43.3% | [14] 74.3% | [15] 31% | [19] 29.2% | [16] 57.5% | [18] 18.2%
